From PubChem BioAssay
SMN2 splice enh: qHTS Assay for Enhancers of SMN2 Splice Variant Expression | HEK293 SMN2-luciferase splicing reporter, luminescence, 30-36 h | Potency, µM (highest dose often 46.1 µM), for inactives: top-dose activity change, positive = activation, usual class: activators | actives 2.8% (n = 210,000) | AID 1458, 2008; also: % of control where 0% means no effect; nearly all actives have a fitted effect of over 55% in size
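qHTS luciferase splicing reporter: luminescence rises when SMN2 exon 7 is included in transfected HEK293 cells. Compound exposure lasted 30-36 h at 37C, with 4.5 mM final sodium butyrate as control, followed by a ONE-Glo read.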
KinaseGlo FLuc: Counterscreen for Luciferase (Kinase-Glo TM) Inhibition; Luciferin 4-monooxygenase (Photuris pensylvanica), Q27757; Kinase-Glo luciferase, ATP luminescence, 8 min; Potency, µM (series often up to 38.3 µM), for the others: top-dose activity change, negative = inhibition, actives largely listed as inhibitors; actives 0.28% (n = 200,000); AID 1379, 2008; also: % is scaled to controls: 0 for no effect and ±100 for the full control effect; nearly all actives have a fitted effect of over 60% in size
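Kinase-Glo luciferase light output from ATP and luciferin was measured with 10 uM ATP, within the enzyme's linear range. Buffer: 50 mM imidazole pH 7.2, 50 mM KCl, 7 mM MgCl2, 0.01% Tween 20, 0.05% BSA; luminescence read after 8 min at ambient temperature.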
Rab9 promoter act: qHTS Assay for Rab9 Promoter Activators; Huh7 Rab9 promoter-luciferase reporter, luminescence, 24 h; Potency, µM (series often up to 9.22 µM), for the others: top-dose activation, negative = inhibition, hits mostly activators; actives 2.8% (n = 320,000); AID 485297, 2010; also: % of control where 0% means no effect; nearly all actives have a fitted effect of over 60% in size
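Quantitative HTS format; Huh7 Rab9-luciferase reporter cells (1500/well) receive compound 2 h post-plating, incubate 24 h at 37 °C, then get luciferase reagent for 10 min before luminescence reading.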
ELG1 genotox: qHTS screen for small molecules that induce genotoxicity in human embryonic kidney (HEK293T) cells expressing luciferase-tagged ELG1; HEK293T ELG1-luciferase reporter, luminescence, 16 h; Potency, µM (highest dose often 46 µM), without a hit: top-dose activity change, positive = activation, hits mostly activators; actives 1.3% (n = 330,000); also: % of control where 0% means no effect; nearly all actives have a fitted effect of over 60% in size
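Cells (2,000/well) expressing the ELG1-luciferase fusion are dosed by pin tool and kept 16 hr at 37 °C, 5% CO2. Signal comes from ONE-Glo luciferase reagent after 30 min at room temperature.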
FLuc modulator: qHTS profiling assay for firefly luciferase inhibitor/activator using purifed enzyme and Km concentrations of substrates (counterscreen for miR-21 project). actives 6.9% (n = 360,000). purified FLuc, Km substrates, luminescence inhibition. Potency, µM (top dose mostly 57.5 µM), for inactives: top-dose activity change, negative = inhibition, most hits filed as inhibitors. Luciferin 4-monooxygenase (Photinus pyralis), P08659;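 also: plate controls were vehicle for no effect and reference inhibitor for full effect; nearly all actives have a fitted effect of over 55% in size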
Target sequence (P08659 whole entry, looked up): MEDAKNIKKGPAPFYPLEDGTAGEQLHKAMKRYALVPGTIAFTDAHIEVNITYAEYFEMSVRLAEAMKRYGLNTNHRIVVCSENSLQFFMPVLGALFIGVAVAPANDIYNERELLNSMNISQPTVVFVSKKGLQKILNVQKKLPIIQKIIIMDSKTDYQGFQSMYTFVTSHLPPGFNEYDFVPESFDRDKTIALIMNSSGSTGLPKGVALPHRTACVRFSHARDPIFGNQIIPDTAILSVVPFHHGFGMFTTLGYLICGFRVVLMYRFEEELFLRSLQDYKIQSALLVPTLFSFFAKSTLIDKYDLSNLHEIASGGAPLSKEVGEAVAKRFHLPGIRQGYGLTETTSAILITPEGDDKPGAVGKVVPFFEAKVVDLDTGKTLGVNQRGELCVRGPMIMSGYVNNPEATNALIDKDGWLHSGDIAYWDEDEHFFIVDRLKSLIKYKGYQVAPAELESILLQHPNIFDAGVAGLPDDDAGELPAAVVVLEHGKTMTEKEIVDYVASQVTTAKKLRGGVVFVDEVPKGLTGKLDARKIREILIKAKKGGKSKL
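Purified P. pyralis luciferase (10nM final) with 10uM D-luciferin and 10uM ATP (Km levels) in 50mM Tris acetate pH 7.5, 10mM Mg acetate, 0.01% Tween-20, 0.05% BSA; qHTS 6-point titration, ~60 µM downward; luminescence read.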
NPC1 prom act: qHTS Assay for NPC1 Promoter Activators; actives 2.4% (n = 320,000); Huh7 NPC1 promoter luciferase reporter, 24 h; AID 485313, 2010; Potency, µM (doses to about 9.22 µM), for the others: at the highest dose activation, usual class: activators; also: % of control where 0% means no effect; nearly all actives have a fitted effect of over 60% in size
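Compounds in DMSO were transferred onto Huh7 NPC1-luciferase reporter cells pre-incubated 2 h; after 24 h at 37 °C, Amplite reagent was dispensed and luminescence recorded 10 min later.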
An asterisk follows results filed as active; ? = inconclusive; . = no result given; [ ] = dose if it differs, or a comment. Rows were chosen to be rich in hits. Some 7.3% of all compounds tested hit in one or more screens of this group. Calls follow the shape of the dose curve; as a rule, active = well fitted curve in the direction sought with a large enough effect; inconclusive = small, poorly fitted or top-dose-only effect, or another doubt; inactive = no such curve, though single readings can be large; an effect the other way counts as inactive or inconclusive. Potency is read from the fitted curve at half-maximal effect.

SMILES	SMN2 splice enh	KinaseGlo FLuc	Rab9 promoter act	ELG1 genotox	FLuc modulator	NPC1 prom act
CCS(=O)(=O)N1CCN(c2cnn(-c3ccccc3)c(=O)c2Cl)CC1	11%	-7%	-8%	3%	-1%	11%
COc1cc(C=O)ccc1OCc1ccc(Cl)nc1	.	1%	10%	?	4.8µM*	-1%
CCCCOC(=O)Nc1ccc(C(=O)OC)cc1	-2%	-3%	?	?	12µM*	?
Cc1ccc(-c2noc(CNc3ccccc3)n2)cc1	?	0%	23%	?	19µM*	19%
Cc1c(C(=O)NCC(c2ccc(Cl)cc2)N2CCOCC2)oc2ccccc12 (configuration not stated)	.	.	.	.	-14%	.
CCOC(=O)C(=CNc1ccc2c(c1)CCN2C(C)=O)C(=O)OCC	.	.	28%	-1%	12µM*	17%
N#C/C(=C\c1cccc([N+](=O)[O-])c1)c1ccccn1	6%	-5%	?	?	-10%	0%
Cc1occc1C(=O)N/N=C/C=C/c1ccc(N(C)C)cc1	.	.	2.5µM*	?	24µM*	4.5µM*
O=C(C[C@@H]1C=Cc2ccccc2N1C(=O)c1ccccc1)c1ccccc1	-31%[9.22 µM]	-3%[7.66 µM]	.	.	.	.
CC(C)(C)n1ncc2c(=O)n(Cc3c(F)ccc(Cl)c3Cl)cnc21	.	.	.	.	13µM*	.
O=C(Nc1ncccn1)c1cc(-c2cccc(Br)c2)nc2ccccc12	-15%	1%	-4%	-8%	27µM*	0%
COc1cc(C(=O)NCC(=O)N/N=C/c2cccc(OC(=O)c3ccco3)c2)cc(OC)c1OC	7%	0%	3%	13%	?	-4%
O=[N+]([O-])c1cccc(/C=N/Nc2nc(NCc3ccccc3)nc(N3CCOCC3)n2)c1O	.	-1%	-6%	-15%	17µM*	-4%
Cn1c(=O)c2c(nc(NCc3ccc4c(c3)OCO4)n2C)n(C)c1=O	32µM*	0%	-1%	-2%	1%	-1%
Cc1ccc(-c2nc(-c3cccnc3)no2)cc1	10µM*	-24%	.	.	1.5µM*	.
COc1cccc(-c2noc(-c3ccc(Br)o3)n2)c1	22µM*	-12%	1.4µM*	?	3µM*	2.5µM*
CCOC(=O)/C(C#N)=C/c1c[nH]c2ccccc12	11%	3%	25%	8%	19µM*	-3%
Cc1c(-c2ccccc2)n(-c2ccccc2O)c2nc3c(c(=O)n(C)c(=O)n3C)n12	-3%	.	.	.	-19%	.
O=C(N/N=C/c1cccs1)c1ccccn1	25µM*	?	2.5µM*	?	11µM*	3.5µM*
COc1ccc(C)cc1NC(=O)N1CCC(CN2CCOCC2)CC1	.	.	.	.	-6%	.
COc1cc(/C=N/NC(=O)CN2CCCCC2)ccc1OCc1ccc(Br)cc1	10µM*	-3%	2%	?	15µM*	9%
O=C(CCC(=O)c1cccs1)Nc1ccc(N2CCCCC2)cc1	-6%	-2%	11%	13%	19µM*	11%
CN(C)C(=O)c1ccc(-c2nc(Nc3ccncc3)c3ccccc3n2)cc1	?	-2%	.	.	.	.
CCOC(=O)c1cc(C)n(CC2CCC(C(=O)Nc3cccc(C)c3)CC2)c1C (configuration not stated)	.	.	.	.	-19%	.
CCOC(=O)N1CCN(Cc2nc3cc(NC(=O)c4ccccc4Cl)ccc3n2C(C)C)CC1	.	.	.	.	1%	.
SMILES	SMN2 splice enh	KinaseGlo FLuc	Rab9 promoter act	ELG1 genotox	FLuc modulator	NPC1 prom act
S=C(NCCc1ccccn1)NC1CCCCC1	11µM*	0%	?	?	?	?
COC(=O)c1ccc(N/C=C/C(=O)c2ccccc2)cc1	.	.	0.5µM*	?	0.6µM*	?
CCCN(C(=O)c1cc2c(=O)oc3ccccc3c2s1)c1ccccc1C	3%	.	.	.	5%	.
COc1ccc(OC)c(NC(=O)c2cc3cc(C)ccc3n2C)c1	.	.	.	.	-2%	.
COc1ccc(OC)c2c(=S)c3ccccc3[nH]c12	.	-19%	.	.	.	.
Cc1ccc(CNC(=O)c2ccc(NC(=O)c3nsc4ccccc34)cc2)cc1	.	.	.	.	6.7µM*	.
CCC(=O)C1=C(c2ccc(OC)c(OC)c2)N(C(=O)CC)n2c(CC)nnc2S1	.	.	.	.	-5%	.
COCC(C)n1c(C)cc(C(=O)COC(=O)c2cnc(Cl)c(Cl)c2)c1C (configuration not stated)	.	.	.	0%	.	.
CCc1c(-c2ccccc2)nc2ccccc2c1C(=O)NCCc1ccccc1	.	.	.	.	-14%	.
COc1ccc(Cl)cc1-c1nc(-c2ccc(Br)o2)no1	?	-2%	?	4%	3%	?
O=C(N/N=C/c1cccnc1)c1cc(Br)ccc1O	.	.	4µM*	?	4.8µM*	3.2µM*
CCCCc1nc2c(c3c1C[C@H](C)OC3)CN(C(=O)c1ccco1)CC2	-12%[9.22 µM]	-5%[7.66 µM]	.	.	.	.
COc1ccc(OC)c(/C=C/C(=O)Nc2ccc(C(=O)OCCC(C)C)cc2)c1	-8%	.	.	.	0%	.
Cc1ccn2c(c1)nc(=O)c1cc(S(=O)(=O)N3CCCCC3)c(Cl)cc12	3%	.	.	.	-3%	.
[O-][N+](=Nc1ccccc1)c1ccccc1	4%	.	.	.	.	.
N#Cc1ccsc1NC(=O)c1ccc(Cl)c([N+](=O)[O-])c1	.	.	9%	-1%	6µM*	-2%
COc1ccc(C2c3c(n(C)c4ccccc34)C(=O)N2CC(=O)Nc2cccc(Cl)c2)cc1 (configuration not stated)	.	.	.	.	-12%	.
Cc1ccc2nc(Cl)c(/C=N/Nc3ccc(C(=O)O)cc3)cc2c1	.	.	0.45µM*	?	0.067µM*	0.32µM*
CCc1cccc2c(-c3ccc(F)cc3)nc(SCC(=O)Nc3ccccc3)nc12	15%	.	.	.	-6%	.
Cn1c2ccccc2c(=O)c2cc(C#Cc3ccccn3)ccc21	.	.	5µM*	?	3µM*	2.5µM*
COc1cccc(CNC(=O)c2cc(C)nc3c2c(C)nn3-c2cccc(F)c2)c1	.	.	.	.	1%	.
COc1ccccc1C(=O)N/N=C/C(C)=C/c1ccccc1	.	.	15%	14%	9.5µM*	?
CSc1nnc(-c2ccccc2N=Cc2c(C)[nH]n(-c3ccc4ccccc4c3)c2=O)c(=O)[nH]1	?	?	7%	19%	9.5µM*	18%
Cc1ccccc1-c1nc(-c2ccc(Br)o2)no1	.	.	2.2µM*	?	3.4µM*	1.8µM*
